Reference: PubChem BioAssay AID1508609 (The Scripps Research Institute Molecular Screening Center, 2020)
Screen size: about 6,700 compounds; fewer than 10 were called active.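 How the source made its calls: active means mean percent activation across replicates above the confirmation screen cutoff of 4.91%; inactive means the rest.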 Not all results are given here.

target: G-protein coupled receptor 151 (Homo sapiens) (UniProt Q8TDV0); assay: GPR151 activators, triplicate retest, confirmation, cell-based, PathHunter beta-arrestin, luminescence (AID 1508609); conditions: GPR151 PathHunter beta-arrestin cells, 90 min, at 11.2 µM, stronger effect = higher value, % of EA-reagent control over plate median
Sequence (Q8TDV0 whole entry, looked up): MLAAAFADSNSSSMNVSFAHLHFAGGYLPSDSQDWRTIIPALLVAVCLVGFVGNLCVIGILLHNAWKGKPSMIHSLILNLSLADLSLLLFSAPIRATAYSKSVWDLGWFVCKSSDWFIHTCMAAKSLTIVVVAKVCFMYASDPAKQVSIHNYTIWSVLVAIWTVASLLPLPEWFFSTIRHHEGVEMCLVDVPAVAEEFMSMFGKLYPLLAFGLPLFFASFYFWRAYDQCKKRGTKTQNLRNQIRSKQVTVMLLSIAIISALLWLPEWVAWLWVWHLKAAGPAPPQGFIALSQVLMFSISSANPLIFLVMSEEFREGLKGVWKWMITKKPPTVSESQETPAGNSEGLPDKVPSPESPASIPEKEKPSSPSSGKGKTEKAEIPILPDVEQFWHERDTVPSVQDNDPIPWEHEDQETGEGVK

activation, inactive:
Cc1nnc(SCC(=O)NCc2ccccc2)s1 -1.41%
CCN(CC)c1nc(Nc2cc(OC)c(OC)c(OC)c2)nc(N2CCOCC2)n1 -0.81%
COc1ccc2c(c1)C=C(CN1CCN(CC3CCCCC3)C(CCO)C1)CO2 (configuration not stated) 0.99%
COc1ccc(OC)c(NC(=O)CN(c2cccc(C)c2C)S(C)(=O)=O)c1 -1.37%
CCc1cc2c(=O)c(-c3ccc4c(c3)OCCCO4)coc2cc1OC(=O)N1CCOCC1 -0.64%
COc1cc(Nc2cc(N3CCN(c4ccc(F)cc4)CC3)c3noc4c3c2C(=O)c2ccccc2-4)cc(OC)c1OC -0.64%
O=CN1CCN(CCC(=O)Nc2ccccc2)CC1 1.05%
CC1(C(=O)Nc2cccc(C(F)(F)F)c2)CC2c3ccccc3C1c1ccccc12 (configuration not stated) 0.28%
C=CCN(c1ccc(C(=O)Nc2ccc(OCc3ccccc3)cc2)cc1)S(C)(=O)=O -0.47%
O=C(COc1ccc(S(=O)(=O)NCCc2ccccc2)cc1)NC1CC1 -1.2%
COc1cc(NC(=O)C2CC(c3ccccc3O)=NO2)c(OC)cc1Cl (configuration not stated) 0.24%
CCCCCC(=O)N/N=C(/C)c1ccc(O)cc1O 0.98%
CCOC(=O)c1sc(NC(=O)CSc2ncccn2)c(C#N)c1C -0.62%
O=C(Cn1nnc2ccccc21)N/N=C/c1c(O)ccc2ccccc12 0.12%
CC(C)CCSc1nc2c(c(=O)n1Cc1ccco1)C1(CCCCC1)Cc1ccccc1-2 0.06%
CN1CCN(c2ccc(-c3nc4ccc(C(=O)NCc5nc6ccccc6[nH]5)cc4s3)cc2)CC1 -0.31%
COc1cccc(C(=O)Nc2sc3c(c2C(N)=O)CCCCCC3)c1 0.1%
COc1ccc(N2C(=O)C3CCCN3C2c2cccc(OC)c2)cc1 (configuration not stated) -1.45%
CCOc1ccc(/C=C2N=C(/C=C/c3cccc(Cl)c3Cl)OC\2=O)cc1 -0.04%
CCN(CC)S(=O)(=O)c1ccc(N2CCCC2)c(NC(=O)c2ccc([N+](=O)[O-])o2)c1 0.12%
COCCN1C(=O)CC(CC(=O)NCc2nc3ccccc3[nH]2)(c2ccccc2C)C1=O (configuration not stated) 0.82%
CCc1nn(CCCN2CCN(c3cccc(Cl)c3)CC2)c(=O)n1CCOc1ccccc1 0.13%
CCOC(=O)c1sc2nc(SCC(=O)N(C)Cc3ccccc3)n(Cc3ccc4c(c3)OCO4)c(=O)c2c1C -1.12%
COc1ccccc1C(=O)N/C(=C\c1ccc2c(c1)OCO2)C(N)=O -0.62%
O=C(N/N=C/c1cccc(Cl)c1Cl)c1cccs1 -1.68%
Cc1ccc(NCC(=O)N/N=C\c2ccc(I)o2)cc1 -0.49%
CC1CCN(CC(=O)Nc2ccccc2Cl)CC1 0.1%
CCCOc1ccc([N+](=O)[O-])cc1C=C1C(=O)NC(=O)NC1=O -0.34%
COc1ccc(OC)c(NC(=O)CSc2nnc3[nH]c(=O)c(C)c(C)n23)c1 -0.4%
COc1ccc(C(=O)Cc2cc3ccccc3oc2=O)c(OC)c1 -0.78%
CCc1ccc(-c2ccc(C3CCC(CC)CC3)cc2)nc1 (configuration not stated) -0.84%
CCc1ccc(S(=O)(=O)NCCOc2cc(N3CCOCC3)ncn2)cc1 0.53%
CCOC(=O)C1=C(CC)OC(N)=C(C#N)C1c1ccc(C(F)(F)F)cc1 (configuration not stated) -0.53%
CCC[C@@H]1NC(=O)[C@@H]2C[C@H](NCc3nc(-c4ccc(F)cc4)cs3)CN2C1=O 0.46%
CC(C)CC(C(=O)Nc1cccc([N+](=O)[O-])c1)N1C(=O)c2ccccc2C1=O (configuration not stated) 0.6%
COc1ccc(C(=O)COC(=O)C(Cc2ccccc2)NC(=O)c2ccco2)cc1 (configuration not stated) 0.8%
CCC1(c2ccc(Cl)cc2Cl)NC(=S)N(c2ccc(C)c(C)c2)N1 (configuration not stated) 0.75%
CCC(C(=O)N1CCCCC1)n1c(C)c2cnn(-c3ccccc3)c(=O)c2c1C (configuration not stated) -0.56%
Cc1ccc2cc(C#N)c(SCCO)nc2c1 0.26%
COc1ccc(/C=C(\C#N)C(=O)Nc2cccc(S(=O)(=O)N3CCCCC3)c2)cc1 -1.24%
Cc1ccc(Nc2nc(-c3ccccn3)cs2)cc1C -1%
CC(C)(C)NC(=O)Cc1coc2ccc3ccccc3c12 0.92%
COc1ccc(/C=C(\C#N)C(=O)Nc2ccc(F)cc2)c(OC)c1 0.7%
Cc1ccc(-n2cc(-c3ccccc3)c3c(N4CC(C)OC(C)C4)ncnc32)cc1 (configuration not stated) 0.03%
COc1cc(/C=N/N=C2/NC(=O)CS2)ccc1OC(=O)c1ccccc1C -0.88%
O=C(CN1C(=O)S/C(=C\c2ccc(Cl)s2)C1=O)Nc1ccccc1F -1.03%
CO[C@@H]1COC(=O)[C@@H](C)COC(=O)[C@H](C)NC(=O)C/C=C/[C@H]1C 0.63%
Cn1c2ccccc2c2nnc(SCC(=O)Nc3ccc(NC(=O)C4CC4)cc3)nc21 0.69%
Cc1nn(C)c(C)c1-c1nc2ncnc(NCCO)c2[nH]1 -0.32%
CCc1nnc2n1N(C(C)=O)C(c1ccc3c(c1)CCCC3)=C(C(C)=O)S2 0.79%
CC(C)(C)OC(=O)N1CCC[C@H](Cn2cc(C(=O)O)nn2)C1 0.63%
Cc1nc2cc(C(=O)NCc3ccc4c(c3)OCO4)ccc2n1-c1ccc(OCc2ccccc2)cc1 -1.41%
CCCCNC(=O)C1(c2ccc(OC)cc2)CCOCC1 -0.13%
CCC(=O)N(CCC(Cc1ccccc1)c1ccc2c(c1)OCO2)Cc1ccc(OC(C)C)cc1 (configuration not stated) 1.24%
CC(C)c1ccc(Nc2nccn3c(-c4cccc(CO)c4)cnc23)cc1 1.58%
Cc1ccc(S(=O)(=O)NCc2nc3nc(C)cc(C)n3n2)cc1 -1.42%
Nc1cc(=O)nc(SCC(=O)Nc2nccs2)n1-c1ccc(F)cc1 1.67%
